Cycloheximide cs: Cycloheximide Counterscreen for Small Molecule Inhibitors of Shiga Toxin; max response, %; actives 12% (n = 300,000); AID 2314, 2010; cell reporter, cycloheximide protein synthesis inhibition counterscreen; in the data active means max response mostly above about 13%, no sharp cut-off; inactive means mostly below about 14%; further: read at 38.3 µM for the half of the compounds with a filed dose
LASV entry inh: qHTS for Inhibitors of binding or entry into cells for Lassa Virus. Potency, µM (titrated, usually from 37.9 µM), hits mostly inhibitors. actives 1.2% (n = 300,000). Lassa virus pseudotype entry inhibition, cell reporter; calls by dose curve; tested in HEK293 cells; further: nearly all actives have a fitted effect of over 50% in size
MARV entry inh: qHTS for inhibitors of binding or entry into cells for Marburg Virus. Marburg virus pseudotyped entry inhibition, cell reporter. AID 540276, 2011. actives 1.8% (n = 300,000). Potency, µM (titrated, usually from 37.8 µM), usual class: inhibitors; calls by dose curve; tested in HEK293 cells
Shiga toxin inh: A qHTS for Small Molecule Inhibitors of Shiga Toxin; Vero cells, Shiga toxin protein synthesis inhibition reporter; actives 9.2% (n = 290,000); inhibition, % at 38.7 µM; in the data active means inhibition mostly above about 28%, no sharp cut-off; inactive means mostly below about 43%
Pf growth 96h: Primary qHTS for delayed death inhibitors of the malarial parasite plastid, 96 hour incubation; Potency, µM (doses to about 28.7 µM), actives largely listed as inhibitors; actives 6.9% (n = 320,000); P. falciparum luciferase reporter growth, 96 h
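Two parasite generations (96 h, 37 C, 5% CO2) of compound exposure in infected erythrocytes (0.05% parasitemia, 2% hematocrit). Luciferase-reporter P. falciparum; decreased luminescence indicates inhibited growth, aimed at apicoplast-acting delayed death.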
Pf growth 48h: Primary qHTS for delayed death inhibitors of the malarial parasite plastid, 48 hour incubation | Potency, µM (highest dose often 28.7 µM), hits mostly inhibitors | AID 504832, 2011 | P. falciparum luciferase growth in erythrocytes, 48 h | actives 5.9% (n = 310,000)
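Growth was read as firefly luciferase luminescence after a 48 h, 37 C, 5% CO2 exposure of compounds to reporter-bearing P. falciparum cultures (0.1% parasitemia, 2% hematocrit final) in Albumax-supplemented RPMI 1640.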
Of the large screens only hits and unclear results are named; the others gave an inactive call. Sampled rows, rich in hits. Any-hit rate of the full collection: about 19%. Unless noted, the call rests on the fitted dose curve; in most records, active means well fitted inhibition curve with a large enough effect; inconclusive means small, poorly fitted or top-dose-only effect, or another doubt; inactive means no such curve, though single readings can be large or run the other way.

Cc1c(Cc2ccccc2)c(=O)oc2cc(OCC(=O)NCC3CCC(C(=O)O)CC3)ccc12 (stereo not given)	Pf growth 96h 11.7µM, Pf growth 48h inconclusive (no result: LASV entry inh, MARV entry inh)
CC(=O)c1ccccc1C(=O)N1CCCC(C(=O)c2ccc(C(F)(F)F)cc2)C1 (stereo not given)	Cycloheximide cs 54, Shiga toxin inh 70 (no result: LASV entry inh, MARV entry inh)
Cc1cc(=O)oc2c(C(=O)/C=C\c3cccs3)c(O)ccc12	LASV entry inh inconclusive, Pf growth 96h 13.1µM
O=C(CCc1ccc(S(=O)(=O)NC2CCCCC2)cc1)NCc1cccnc1	Cycloheximide cs 15
Oc1c(CN2CCOCC2)ccc2ccccc12	Pf growth 48h inconclusive
CCC1CCCCN1C(=O)c1ccc(OC2CCN(C(=O)CCOC)CC2)cc1 (stereo not given)	Cycloheximide cs 16
CCOc1cccc2sc(=NC(=O)c3ccco3)n(CC(=O)OC)c12	Cycloheximide cs 37, MARV entry inh inconclusive, Shiga toxin inh 68, Pf growth 48h inconclusive
Cc1ccc(-c2cc(C(F)F)n3ncc(C(=O)Nc4ccc(S(=O)(=O)Nc5ccccc5C)cc4)c3n2)cc1	Pf growth 96h 15µM, Pf growth 48h 1.9µM
O=C(Cn1c(=O)c(=O)n(Cc2ccccc2)c2ccc(Cl)cc21)Nc1cccc(F)c1	LASV entry inh inconclusive, MARV entry inh 0.79µM, Pf growth 96h 13µM
CCOc1ccc(NCCC(O)c2ccc(F)cc2)cc1 (stereo not given)	Cycloheximide cs 23
COc1ccc(OCC(=O)N2CCN(CC3CC4C=CC3C4)CC2)cc1 (stereo not given)	none
COc1ccc(CCNC(=O)CSCc2ccc(Cl)cc2)cc1OC	Pf growth 96h inconclusive, Pf growth 48h inconclusive
COc1cc(/C=N\NC(=O)c2ccc(Cl)cc2)ccc1Oc1ccc([N+](=O)[O-])cn1	LASV entry inh inconclusive
Cc1ccc(C)c(OCC(=O)N2CCc3ccccc3C2)c1	Cycloheximide cs 13 (no result: LASV entry inh, MARV entry inh)
Cc1cccc(NC(=S)NC(NC(=O)c2ccco2)C(Cl)(Cl)Cl)c1 (stereo not given)	MARV entry inh inconclusive, Pf growth 48h 13.1µM (no result: Pf growth 96h)
Cc1nc2cc(NC(=O)c3ccc(S(=O)(=O)N(C)c4ccccc4)cc3)ccc2o1	Cycloheximide cs 30, MARV entry inh inconclusive, Shiga toxin inh 126, Pf growth 96h inconclusive, Pf growth 48h inconclusive
Oc1ccc(Br)cc1CNc1ccccn1	Cycloheximide cs 13, Pf growth 96h 6.6µM, Pf growth 48h inconclusive (no result: LASV entry inh, MARV entry inh)
CN(C)c1ccc(/C=C/c2ccc3ccccc3[n+]2C)cc1	Cycloheximide cs 19, LASV entry inh inconclusive, MARV entry inh inconclusive, Pf growth 96h inconclusive, Pf growth 48h 0.83µM
Cc1ccc(C(=O)N/N=C(\CC(C)C)c2ccccc2)cc1	Cycloheximide cs 44.1, Shiga toxin inh 71.5
CNc1nc2c(C)cccn2c(=O)c1C=NCc1ccccc1	none (no result: Pf growth 48h)
COc1ccc(C(=O)C2CCCN(Cc3ccc4nonc4c3)C2)cc1F (stereo not given)	LASV entry inh inconclusive
CCCC(=O)Nc1cc2c3c(c1)CCN3C(=O)CC2	none (no result: LASV entry inh, MARV entry inh)
CCOC(=O)C(CCCCOc1ccc([N+](=O)[O-])cc1)C(=O)OCC	Pf growth 96h inconclusive
C#Cc1ccc(C(=O)Nc2ccc(N3CCC(C)CC3)c(C(N)=O)c2)cc1	Pf growth 96h inconclusive, Pf growth 48h 1.9µM (no result: LASV entry inh, MARV entry inh)
Cc1cc(NS(=O)(=O)c2ccc(NC(=O)c3cnc4scc(C)n4c3=O)cc2)nc(C)n1	none
CN1CCN(C(=O)/C=C/c2cccc(Cl)c2)CC1	Cycloheximide cs 17 (no result: LASV entry inh, MARV entry inh)
C(#Cc1ccccc1)CN1CCN(c2ccccn2)CC1	Cycloheximide cs 25, Pf growth 96h inconclusive
COc1ccc(CCNC(=O)c2cc3c(=O)n4ccccc4nc3n(Cc3ccco3)c2=N)cc1OC	Cycloheximide cs 15 (no result: LASV entry inh, MARV entry inh)
C/C(=N\NC(=O)C(C)n1nc(C)c([N+](=O)[O-])c1C)c1ccccc1O (stereo not given)	LASV entry inh 13µM, MARV entry inh 9.2µM, Pf growth 96h inconclusive, Pf growth 48h 9.3µM
COc1ccccc1C(=O)NCc1ccc2c(c1)CCN2C(=O)c1ccncc1	none (no result: Cycloheximide cs, MARV entry inh, Shiga toxin inh, Pf growth 96h, Pf growth 48h)
Cc1cccc(OCC(=O)Oc2ccc(Cl)cc2)c1	none (no result: Cycloheximide cs, Shiga toxin inh, Pf growth 96h, Pf growth 48h)
CC(=O)NC1C(OCc2ccccc2)OC2COC(c3ccccc3)OC2C1OCC(=O)O (stereo not given)	Cycloheximide cs 40.7, MARV entry inh inconclusive
COc1ccc(C(=O)Nc2ccc([N+](=O)[O-])cn2)c(OC)c1	Cycloheximide cs 36, LASV entry inh inconclusive, MARV entry inh inconclusive, Shiga toxin inh 107
COc1ccc(C(=O)c2coc3ccc(O)c(CN4CCCC4)c23)cc1	Pf growth 96h inconclusive (no result: LASV entry inh, MARV entry inh, Pf growth 48h)
CC(C)CN1CCC(=O)N(C(CSc2ccc(Br)cc2)Cc2ccccc2)CC1 (stereo not given)	none (no result: LASV entry inh, MARV entry inh, Pf growth 96h, Pf growth 48h)
Cn1cc(-c2nnnn2-c2cccc(C(F)(F)F)c2)c(C(F)(F)F)n1	Pf growth 48h inconclusive
COc1cc(/C=N\NC(=O)c2ccccc2F)ccc1Oc1ccc([N+](=O)[O-])cn1	Cycloheximide cs 15.8
O=C(CSc1nnc(-c2cccnc2)n1Cc1ccccc1)NCc1ccco1	none
CCNCCNC(=O)c1c(O)c2c([nH]c1=O)CCCC2	none
COc1ccc(C(=O)/C(=C\c2ccco2)N2C=CC=CC2=C(C#N)C#N)cc1	LASV entry inh inconclusive, MARV entry inh inconclusive, Pf growth 96h inconclusive, Pf growth 48h inconclusive
CC(=O)c1cccc(NC(=O)CCCSc2ccccc2)c1	LASV entry inh inconclusive, MARV entry inh inconclusive, Shiga toxin inh 20
O=C(Nc1c(C(=O)Nc2ccc3c(c2)OCCO3)cnn1-c1ccccc1Cl)c1ccco1	Cycloheximide cs 77, Shiga toxin inh 149 (no result: Pf growth 96h)
CN(C)CCCNc1ccc(-c2n[nH]c(=O)c3ccccc23)cc1[N+](=O)[O-]	Pf growth 48h inconclusive (no result: LASV entry inh, MARV entry inh, Shiga toxin inh)
CCN(CC)c1nc(N2CCN(CCO)CC2)nc2ccccc12	Pf growth 96h inconclusive (no result: LASV entry inh, MARV entry inh)
COC(=O)c1ccc(C)cc1C1CN=NC12Cc1cc(C)ccc1C2=O (stereo not given)	none (no result: Cycloheximide cs, Shiga toxin inh, Pf growth 96h, Pf growth 48h)
CC1CCCN(CCCNC(=O)c2ccc3c(c2)N(Cc2ccccc2F)C(=O)c2ccccc2S3(=O)=O)C1 (stereo not given)	MARV entry inh inconclusive, Pf growth 96h inconclusive, Pf growth 48h 2.08µM
Cc1ccc(OCC(=O)Sc2ccc(C)cc2)cc1	none (no result: Pf growth 48h)
Cc1nc2sc(C(c3ccco3)N3CCN(c4ccccc4)CC3)c(O)n2n1 (stereo not given)	none (no result: LASV entry inh, MARV entry inh)
O=C(NC(=S)Nc1ccc(N2CCOCC2)cc1)c1cccc(Cl)c1Cl	none
COC(=O)c1ccc(CN2C(=O)C3CCCCC3C2=O)o1 (stereo not given)	Pf growth 48h 3.29µM (no result: LASV entry inh, MARV entry inh)
Cc1ccccc1NC(=O)COC(=O)C1(C)CC1(Cl)Cl (stereo not given)	none
COc1ccc(N(CC(=O)Nc2ccccc2C(=O)O)S(=O)(=O)c2ccc(C)c([N+](=O)[O-])c2)cc1	none
Cc1ccc(C2=NN(C(=O)CNCCO)C(c3cccs3)C2)cc1 (stereo not given)	Cycloheximide cs 42.4, Pf growth 96h inconclusive, Pf growth 48h inconclusive (no result: LASV entry inh, MARV entry inh)
Cc1cc(N/N=C/c2ccc(F)cc2)nc(-n2nc(C)cc2C)n1	LASV entry inh inconclusive, MARV entry inh inconclusive, Pf growth 96h 1.04µM, Pf growth 48h 0.329µM

Bioassay records (PubChem)
